# The full list was thinned out, with hits kept by preference.
# miR122 inh – miR-122 suppressors via Renilla sensor increase, primary screen, cell-based, Huh7 psiCHECK-miR122, Renilla luciferase, single point | AID 623901, 2012 | hit rate 0.14% among 340,000 | 48 h | activation, % at 12.5 µM;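 active = mean activation of 30% or more, with every replicate also reaching 30%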;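 also: 0% = median of neutral control wells and 100% = median of positive control wells; higher luciferase signal means stronger suppression of miR-122 activity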
# Numbers without * were called inactive.
SMILES,miR122 inh
CCCNC(=O)N(C)C[C@H]1Oc2ncc(C#CCC3CCCC3)cc2C(=O)N([C@@H](C)CO)C[C@@H]1C,-9.1
C/C=C/c1ccc2c(c1)O[C@H](CN(C)C(=O)c1cnccn1)[C@H](C)CN([C@@H](C)CO)S2(=O)=O,44.3*
C/C=C/c1ccc2c(c1)O[C@H](CN(C)C(=O)c1cccnc1)[C@@H](C)CN([C@H](C)CO)S2(=O)=O,-4.9
CNC[C@H]1Oc2cc(-c3cccc(F)c3)ccc2S(=O)(=O)N([C@H](C)CO)C[C@@H]1C,4.1
C[C@@H]1CN([C@H](C)CO)S(=O)(=O)c2ccc(-c3ccc(C(=O)N(C)C)cc3)cc2O[C@H]1CN(C)C(=O)C1CCOCC1,-15.1
C[C@H](CO)N1C[C@H](C)[C@@H](CN(C)Cc2ccc(C(F)(F)F)cc2)Oc2c(NC(=O)c3cnccn3)cccc2C1=O,-113.9
CCCNC(=O)C[C@H]1CC[C@H]2[C@H](COc3ccc(NC(=O)Cc4cccs4)cc3C(=O)N2C)O1,-166.7
C[C@H]1CN([C@@H](C)CO)C(=O)c2cccc(NC(=O)C3CC3)c2O[C@@H]1CN(C)Cc1ccc(C(F)(F)F)cc1,-113.0
C[C@H]1CN([C@@H](C)CO)C(=O)c2cc(/C=C/c3ccccc3)cnc2O[C@@H]1CN(C)S(=O)(=O)c1ccc(F)cc1,6.2
Cc1ccc(-c2cnc3c(c2)C(=O)N([C@H](C)CO)C[C@@H](C)[C@@H](CN(C)C(=O)c2ccncc2)O3)cc1,2.8
CC(=O)N(C)C[C@@H]1Oc2cc(C#CC3(O)CCCC3)ccc2S(=O)(=O)N([C@@H](C)CO)C[C@H]1C,2.8
CO[C@@H]1CN(C)C(=O)c2cc(NC(=O)c3ccc(F)cc3)ccc2OC[C@@H](C)N(C)C[C@@H]1C,-0.9
C[C@@H]1CN([C@H](C)CO)S(=O)(=O)c2ccc(/C=C/c3ccccc3)cc2O[C@@H]1CN(C)C(=O)c1ccccc1,20.4
CN1c2ccc(-c3ccccc3F)cc2[C@H]2[C@H](CCN2S(=O)(=O)c2ccccc2F)[C@H]1CO,-99.7
COCC#Cc1cnc2c(c1)C(=O)N([C@H](C)CO)C[C@@H](C)[C@@H](CN(C)Cc1ccccc1)O2,-3.0
CCc1c(C(=O)NCc2ccccc2Cl)[nH]c(C)c1C(C)=O,-118.3
CCCC#Cc1cnc2c(c1)C(=O)N([C@H](C)CO)C[C@H](C)[C@H](CN(C)Cc1ccccc1F)O2,-96.4
C[C@H]1CN([C@@H](C)CO)C(=O)c2cc(C#Cc3cccc(F)c3)cnc2O[C@@H]1CN(C)C(=O)C1CC1,0.0
O=C(Nc1ccc(CN2CCOCC2)cc1)c1ccc(-c2ccc(Cl)cc2Cl)o1,33.8*
CC(C)CC#Cc1cnc2c(c1)C(=O)N([C@@H](C)CO)C[C@@H](C)[C@H](CN(C)C(=O)Nc1cc(F)ccc1F)O2,-0.5
C[C@@H]1CN([C@H](C)CO)C(=O)c2cc(C#Cc3ccccn3)cnc2O[C@H]1CN(C)Cc1cncnc1,-0.2
CC(=O)N(C)C[C@H]1Oc2cc(/C=C/c3ccccc3)ccc2S(=O)(=O)N([C@H](C)CO)C[C@@H]1C,6.2
COCC(=O)N(C)C[C@H]1Oc2cc(C#Cc3cccnc3)ccc2S(=O)(=O)N([C@@H](C)CO)C[C@@H]1C,54.8*
COc1cccc(-c2cnc3c(c2)C(=O)N([C@H](C)CO)C[C@H](C)[C@H](CN(C)C(=O)Nc2ccccc2F)O3)c1,2.5
COC(=O)C[C@H]1CC[C@H]2[C@H](COc3ccc(NC(=O)Nc4ccccc4C)cc3C(=O)N2C)O1,-116.7
SMILES,miR122 inh
C[C@H](CO)N1C[C@H](C)[C@H](CN(C)S(=O)(=O)c2cccc(F)c2)Oc2ncc(C#CC3(O)CCCC3)cc2C1=O,7.2
C[C@H](O)C#Cc1ccc2c(c1)O[C@@H](CN(C)Cc1ccc(-c3ccccc3)cc1)[C@H](C)CN([C@H](C)CO)S2(=O)=O,45.3*
C[C@H]1CN([C@@H](C)CO)S(=O)(=O)c2ccc(C#Cc3ccccn3)cc2O[C@H]1CN(C)Cc1cccc(F)c1,0.9
CCCNC(=O)N(C)C[C@H]1Oc2ncc(C#C[C@H](C)O)cc2C(=O)N([C@H](C)CO)C[C@H]1C,2.6
Cc1ccc(S(=O)(=O)N(C)C[C@@H]2Oc3ccc(NC(=O)Nc4ccc(C(F)(F)F)cc4)cc3CC(=O)N([C@H](C)CO)C[C@@H]2C)cc1,-122.7
COCC#Cc1cnc2c(c1)C(=O)N([C@H](C)CO)C[C@H](C)[C@H](CN(C)Cc1ccccc1)O2,-1.4
COCC(=O)N(C)C[C@@H]1Oc2cc(C#CC3CC3)ccc2S(=O)(=O)N([C@@H](C)CO)C[C@@H]1C,2.4
C[C@@H]1CN([C@@H](C)CO)C(=O)c2cc(C#CC3CCCCC3)cnc2O[C@H]1CN(C)S(=O)(=O)c1cccc(F)c1,45.5*
Oc1c(Cl)cc(Cl)cc1/C=N/Nc1ncc(Br)cn1,62.2*
C[C@@H]1CN([C@@H](C)CO)C(=O)c2cc(-c3ccc(C(=O)N(C)C)cc3)cnc2O[C@H]1CN(C)Cc1ccc(C(=O)O)cc1,5.2
FC(F)(F)c1cnc(N2CCCN(C(=S)Nc3ccccc3)CC2)c(Cl)c1,37.1*
CO[C@@H]1CN(C)C(=O)c2cc(NC(=O)NC(C)C)ccc2OC[C@H](C)N(C(=O)NC(C)C)C[C@@H]1C,-2.7
C[C@@H]1CN([C@@H](C)CO)S(=O)(=O)c2ccc(/C=C/c3ccccc3)cc2O[C@@H]1CN(C)C(=O)NC1CCCCC1,40.9*
C[C@H]1CN([C@@H](C)CO)S(=O)(=O)c2ccc(C#CC3CC3)cc2O[C@H]1CN(C)Cc1ccccn1,1.1
CCCNC(=O)C[C@@H]1CC[C@@H]2[C@H](COc3ccc(NC(=O)Nc4c(C)noc4C)cc3C(=O)N2C)O1,-257.5
C[C@H]1CN([C@@H](C)CO)S(=O)(=O)c2ccc(C#Cc3cccnc3)cc2O[C@@H]1CN(C)C(=O)C1CC1,-15.0
CCCNC(=O)C[C@@H]1CC[C@H]2[C@H](COc3ccc(NC(=O)Cc4cccs4)cc3C(=O)N2C)O1,-206.7
C[C@@H]1CN([C@@H](C)CO)C(=O)c2cc(-c3cccc(F)c3)cnc2O[C@@H]1CN(C)Cc1cncnc1,-43.2
COc1cccc(S(=O)(=O)N(C)C[C@@H]2Oc3ncc(-c4ccc(F)cc4)cc3C(=O)N([C@H](C)CO)C[C@@H]2C)c1,5.7
C[C@H](NC(=O)C[C@@H]1CC[C@H]2[C@H](COc3ccc(NS(=O)(=O)c4ccc(Cl)cc4)cc3C(=O)N2C)O1)c1ccccc1,36.7*
CNC[C@@H]1Oc2cc(-c3cccc(F)c3)ccc2S(=O)(=O)N([C@@H](C)CO)C[C@H]1C,3.4
C[C@@H]1CN([C@@H](C)CO)C(=O)c2cc(-c3cccc(F)c3)cnc2O[C@@H]1CN(C)S(C)(=O)=O,1.1
COc1cccc(-c2ccc3c(c2)O[C@H](CN(C)C(=O)C2CCCCC2)[C@H](C)CN([C@@H](C)CO)S3(=O)=O)c1,-14.7
O=S(=O)(Nc1ccccc1)c1ccc(Oc2ncc(C(F)(F)F)cc2Cl)cc1,-94.2
C[C@@H]1CN([C@H](C)CO)C(=O)Cc2cc(NS(=O)(=O)c3ccc(Cl)cc3)ccc2O[C@@H]1CN(C)C(=O)Nc1ccc(C(F)(F)F)cc1,-103.3
C[C@@H]1CN([C@@H](C)CO)C(=O)c2cc(-c3cncnc3)cnc2O[C@@H]1CN(C)Cc1cncnc1,4.5
